In PubChem BioAssay (NCI):
This is part of a sample that, as a whole, favours compounds with a hit. Of some 83,000 tested, about 20% had one in any assay.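 The test compound was applied at a single concentration to cells in 96-well plates for 48 hours, and percent growth was recorded.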 Values without a mark were called inactive. The source made the active and inactive calls. How the source made its calls: active means growth percent below 10; inactive means the rest.

Columns and labels:
Assay in all cases: NCI-60 one-dose screen, 48 h (100 = growth as untreated, 0 = no growth, -100 = all killed)
Conditions in all cases: 10 µM
RPMI-8226 leukemia = tested on: RPMI-8226 leukemia
OVCAR-8 ovarian = tested on: OVCAR-8 ovarian
OVCAR-5 ovarian = tested on: OVCAR-5 ovarian
SK-OV-3 ovarian = tested on: SK-OV-3 ovarian
IGROV1 ovarian = tested on: IGROV1 ovarian
OVCAR-3 ovarian = tested on: OVCAR-3 ovarian
HS 578T breast = tested on: HS 578T breast
NCI/ADR-RES ovarian = tested on: NCI/ADR-RES ovarian
T-47D breast = tested on: T-47D breast
BT-549 breast = tested on: BT-549 breast
MDA-MB-435 melanoma = tested on: MDA-MB-435 melanoma
SW-620 colon = tested on: SW-620 colon
MCF7 breast = tested on: MCF7 breast
HCT-116 colon = tested on: HCT-116 colon
HCC-2998 colon = tested on: HCC-2998 colon
KM12 colon = tested on: KM12 colon
OVCAR-4 ovarian = tested on: OVCAR-4 ovarian

Structure (SMILES)	growth (RPMI-8226 leukemia)	growth (OVCAR-8 ovarian)	growth (OVCAR-5 ovarian)	growth (SK-OV-3 ovarian) [%]	growth (IGROV1 ovarian)	growth (OVCAR-3 ovarian)	growth (HS 578T breast)	growth (NCI/ADR-RES ovarian)	growth (T-47D breast)	growth (BT-549 breast)	growth (MDA-MB-435 melanoma)	growth (SW-620 colon)	growth (MCF7 breast)	growth (HCT-116 colon)	growth (HCC-2998 colon)	growth (KM12 colon)	growth (OVCAR-4 ovarian)
Cc1ccc(Nc2nnc(-c3cc(-c4ccncc4)n(-c4ccccc4)n3)s2)cc1	38.6%	63.5%	104%	100	89.2%	118%	61.9%	59.2%	64.5%	64.8%	78.3%	94%	80.3%	51.3%	57.1%	50.8%	
COc1cc(/C=N/NC(=O)c2ccccc2Nc2ccnc(C(F)(F)F)c2)ccc1O	90.8%	101%	116%	98.9	123%	109%	97.4%	143%	116%	116%	106%	104%	86.8%	102%	123%	114%	
COc1cc2nc(Nc3cccc(C(=O)O)c3)nc(N)c2cc1OC	307%	105%	114%		16.4%	101%	93.4%	133%	105%		107%	96.3%	97.8%	-100% (active)	135%	108%	103%
COc1cc2nc(Nc3cccc(NC(C)=O)c3)nc(N)c2cc1OC	55.7%	99%	117%		26.8%	111%	95.7%	149%		118%	123%	95.9%	99.5%	95.9%	113%	89.5%	107%
COc1ccc(-c2nc3sccn3c2-c2nc3c([nH]2)C(=O)c2ccccc2C3=O)cc1	74.7%	96.2%	89.8%		105%	114%	90.6%	86.5%	72%	112%	95.9%	101%	83.8%	91%	95.7%	103%	84.1%
O=C1N=NC2=C1c1c3ccccc3c(O)n1CC2	101%	101%	103%		117%	127%	147%	105%	103%	110%	99.8%	106%	94.2%		101%	109%	106%
Cc1cn(C2CCCCO2)c(=O)nc1NO (stereo unspecified)	111%	101%	109%	119	113%	109%	86.8%	107%	105%	107%	97.6%	105%	80.3%	111%	101%	102%	
ClC(Cl)(Cl)c1nc2nccnc2[nH]1	98.8%	107%	104%		103%	118%	99.2%	109%	101%	103%	102%	107%	94.1%	103%	122%	106%	97.3%
CNc1ccc(CSc2ccc(C)cc2)cc1	20.8%	91.1%	101%		78.6%	90.6%	95.8%	92.1%	64.5%		85.2%	93.7%	77%	93.6%	94%	62.4%	34%
CC(C)(Cl)CCC1=C(Cl)C(=O)c2ccccc2C1=O	-28.9% (active)	68%	101%		39.7%		62.6%	62.9%	-38.7% (active)	66.5%	66.4%	7.89% (active)	-0.254% (active)		74.3%	35.7%	11.5%
CN(C)CCNC(=O)c1cccn2c(=O)c3cc4ccccc4cc3nc12	-29.2% (active)	-9.49% (active)	29.6%		19.3%	-15.3% (active)	-14.5% (active)	5.94% (active)			-68.6% (active)	-11.9% (active)	4.71% (active)	-41% (active)		-10.2% (active)	-3.24% (active)
COc1ccc(-c2nc(-c3nc4ccc(OC)cc4[nH]3)cc3c2[nH]c2ccccc23)cc1	-28.2% (active)	17.5%	90%		21.1%	51.9%		32.9%	25.5%		39.2%	40.6%	31.8%	21.3%	57.4%	20.4%	52.8%
Nc1nc(N=Nc2ccc(O)cc2)cc(=O)[nH]1	106%	97.2%	104%	104	109%	125%	108%	94.6%	95.7%	95.5%	98.3%	104%	101%	112%	106%	111%	
O=C(Nc1cccc(-n2cc(-c3ccncc3)c(-c3ccc(O)c(Cl)c3)n2)c1)Nc1ccc(Cl)c(Cl)c1	-30.8% (active)	-24.9% (active)	31.4%		-0.387% (active)	-16.5% (active)	-0.243% (active)	17.9%	-3.41% (active)	1.9% (active)	-16.7% (active)	6.85% (active)	-0.812% (active)		20.5%	0.41% (active)	13.8%
COc1ccc(-c2csc(NC(=O)CSc3nc(C)c(-c4ccccc4)n3Nc3ccccc3)n2)cc1	30.7%	31.7%	81.2%	88.3	41.8%	56.6%	19.8%	12.1%	24.8%	63.5%	56.1%	70.2%	41.7%	36.4%	78.7%	41.5%	
O=C(Nc1cccc(-n2cc(-c3ccncc3)c(-c3ccc(O)c(Cl)c3)n2)c1)c1ccc(N2CCOCC2)c(C(F)(F)F)c1	-18% (active)	30.7%	37.8%		64.8%		33.5%	43.1%	36.4%	47.2%	53.9%	36.3%	24.6%	26.7%	23.6%	14.9%	69.3%
COc1cccc(C(=O)Nc2ccc(CN3CCc4nc5cc(OC)c(OC)cc5cc43)cc2)c1	40%	46.8%	64.8%		31.8%	53.1%	61.2%	47.1%	32.4%	65%	39.5%	59%	12%	38.9%	14.1%	16.4%	57.1%
Cc1cc(N(CCCNc2ccnc3cc(Cl)ccc23)Cc2ccc3c(c2)OCO3)nc(N2CCCCC2)n1	-49.5% (active)	-11.2% (active)	4.69% (active)		-51.1% (active)	-71.8% (active)	-32.4% (active)	7.45% (active)	-37.3% (active)	-24% (active)	-74.6% (active)	-39.4% (active)		-43.9% (active)	-57.6% (active)	10.4%	-9.93% (active)
COc1ccc(Cl)cc1C(=O)Nc1nc2ccc(Cl)cc2s1	80.5%	88.9%	124%	91.9	65.9%	103%	102%	102%	47.2%	97.7%	97.6%	101%	41.7%	53.2%	102%	94.8%	
CC(C)(C)c1cc(Br)cc(C(C)(C)C)c1O	93.9%	103%	111%		115%	108%	120%	107%	99.8%	111%	95.8%	112%	99%	104%	103%	105%	112%
